Assay results published in ChEMBL document CHEMBL1157539, “Thousands of chemical starting points for antimalarial lead identification” (Nature, 2010).
Where “and” joins values, the source holds several entries; their conditions need not be identical. Equal values may be shown once.

Test system: Plasmodium falciparum
Assay: GSK_TCMDC: Inhibition of Plasmodium falciparum Dd2 in whole red blood cells, using parasite LDH activity as an index of growth. Test compounds present at 2uM
Type: functional

First: CS(=O)(=O)Nc1ccc2[nH]cc(C3CCN(CC4CCN(C(=O)/C=C/c5ccc(Cl)c(Cl)c5)CC4)CC3)c2c1
Second: O=C(COc1ccc(Cl)cc1)N1CCC(CN2CCC(c3c[nH]c4ccccc34)CC2)CC1
The Inhibition of the first is higher: 92% for the first, 13% for the second.

Going from COC(=O)/C=C/c1ccc(CC(C)NCC(O)c2cccc(Br)c2)cc1 (configuration not stated) to COC(=O)c1ccc(CC(C)NCC(O)c2ccc(Cl)c(Cl)c2)cc1 (configuration not stated), the Inhibition falls from 93% to 33%.

Compared with CN(c1cc(NC(=O)c2ccc(F)cc2)ccn1)C1CCN(Cc2ccc(C#N)cc2)CC1.O=C(O)C(F)(F)F, COCCNCc1ccc(-c2ccc(CN(C(=O)Nc3ccccc3)C3CCN(Cc4ccccc4)CC3)cc2)cc1.O=C(O)C(F)(F)F is lower in Inhibition: 54% for the first, 39% for the second.

Going from c1ccc(C(OCCC2CCN(Cc3cccnc3)CC2)c2ccccc2)cc1 to Oc1ccccc1CN1CCC(CCOC(c2ccccc2)c2ccc(Cl)cc2)CC1 (configuration not stated), the Inhibition rises from 98% to 99%.

First: O=C(NC1CCC(CN2CCC(c3c[nH]c4ccccc34)CC2)CC1)c1cc2cccc([N+](=O)[O-])c2[nH]1 (configuration not stated)
Second: O=C(NC1CCC(CN2CCC(c3c[nH]c4ccccc34)CC2)CC1)c1cc(-c2cccc(Cl)c2)n(-c2ccc(Cl)cc2Cl)n1 (configuration not stated)
The Inhibition of the first is higher: 100% for the first, 25% for the second.

First: Cl.c1ccc2c(NCCCCCCCCCNc3c4ccccc4nc4ccccc34)c3ccccc3nc2c1
Second: CC(C)CNCc1cccc(-c2cccc(CN(C(=O)Nc3ccccc3)C3CCN(Cc4ccccc4)CC3)c2)c1.O=C(O)C(F)(F)F
The Inhibition of the first is higher: 95% for the first, 89% for the second.

Compared with CCOC(=O)c1c(CN2CCN(C)CC2)n(Cc2ccccc2)c2cc(Br)c(O)cc12, CCOC(=O)c1c(C)n(C2CCCCC2)c2cc(Br)c(O)cc12 is higher in Inhibition: 46% for the first, 71% for the second.

Compared with CCCCCOc1ccc(CC(C)NCC(O)c2cccc(Cl)c2)cc1 (configuration not stated), Cc1ccc(CC(C)NCC(O)c2cccc(Cl)c2)cc1F.Cl (configuration not stated) is lower in Inhibition: 99% for the first, 88% for the second.

Compared with CCCCCC(C)C(C)c1cc(O)c2c(c1)OC(C)(C)c1cnccc1-2.Cl (configuration not stated), CN(C)CCC(=O)c1ccccc1.Cl is lower in Inhibition: 74% for the first, 5% for the second.

Going from Oc1ccc(CN2CCN(CCOC(c3ccccc3)c3ccc(Cl)cc3)CC2)cc1Cl (configuration not stated) to CC(C)CNCc1ccc(-c2cccc(CN(C(=O)CCC3CCCC3)C3CCN(Cc4ccccc4)CC3)c2)cc1.O=C(O)C(F)(F)F, the Inhibition falls from 97% to 92%.

Going from CCOC(C(=O)OCC1CCCN1C)(c1ccccc1)c1ccccc1 (configuration not stated) to COC(C(=O)OCCC1CCCN1C)(c1ccccc1)c1ccccc1 (configuration not stated), the Inhibition rises from 3% to 9%.

Cc1ccc(C)c(C=CC(=O)NC2CCC(CN3CCC(c4c[nH]c5ccccc45)CC3)CC2)c1 (configuration not stated) was tested, and the Inhibition was 55% and 80%.
O=C(C=Cc1ccccc1C(F)(F)F)NC1CCC(CN2CCC(c3c[nH]c4ccccc34)CC2)CC1 (configuration not stated) was tested, and the Inhibition was 90% and 47%.

Test system: HepG2
Assay: GSK_TCMDC: Percent inhibition of human HepG2 cell line. Test compounds present at 10uM.
Type: functional

First: O=C(/C=C/c1cc(F)cc(C(F)(F)F)c1)N1CCC(CN2CCC(c3c[nH]c4ccccc34)CC2)CC1
Second: COc1cc(C=CC(=O)N2CCC(CN3CCC(c4c[nH]c5ccccc45)CC3)CC2)ccc1O
The Inhibition of the first is higher: 32% for the first, 11% for the second.

Going from COc1ccc2[nH]cc(C3=CCN(Cc4ccccc4)CC3)c2c1 to Cl.Fc1ccc2[nH]cc(CCN3CCC(CNCc4ccccc4)CC3)c2c1, the Inhibition rises from 51% to 67%.

First: C=CCOc1ccccc1CNCC(O)c1cccc(C(F)(F)F)c1 (configuration not stated)
Second: CCCCCOc1ccc(CC(C)NCC(O)c2cccc(Cl)c2)cc1 (configuration not stated)
The Inhibition of the first is higher: 10% for the first, 0% for the second.

First: C#CCN1CCC2=C(C1)c1c(O)cc(C(C)CCCc3ccc(F)cc3)cc1OC2(C)C (configuration not stated)
Second: CCCCCC(C)C(C)c1cc(O)c2c(c1)OC(C)(C)c1cnccc1-2.Cl (configuration not stated)
The Inhibition of the first is lower: 1% for the first, 7% for the second.

Going from COc1coc(C(=O)NC2CCN(CC3(c4ccc(Cl)cc4)CCC3)CC2)c1OC to O=C(COc1ccc(Cl)cc1)N1CCC(CN2CCC(c3c[nH]c4ccccc34)CC2)CC1, the Inhibition rises from 2% to 48%.

Compared with CC(=O)C1(c2ccccc2)CCN(CCC2(c3ccc(Cl)c(Cl)c3)CN(C(=O)Nc3cccc(C(F)(F)F)c3)CCO2)CC1 (configuration not stated), O=C(NCc1ccccc1)c1nn(CCCN2CCC3(CC2)C(=O)NCN3c2ccccc2)cc1-c1ccc(Cl)c(Cl)c1 is lower in Inhibition: 24% for the first, 6% for the second.

Compared with CC(NC(C)(C)C)C(O)c1ccc(Cl)c(C(F)(F)F)c1.Cl (configuration not stated), Cc1ccc(CC(C)NCC(O)c2cccc(Cl)c2)cc1F.Cl (configuration not stated) is higher in Inhibition: 0% for the first, 1% for the second.

First: COc1cc(NCCCNC(=O)c2cn(Cc3ccccc3)c3ccccc23)nc2ccccc12
Second: Cl.c1ccc2c(NCCCCCCCCCNc3c4ccccc4nc4ccccc34)c3ccccc3nc2c1
The Inhibition of the first is lower: 13% for the first, 99% for the second.

Going from COc1ccc(N(c2nc(-c3cc(Cl)ccc3Cl)cs2)C2CCNCC2)cc1.O=C(O)C(F)(F)F to CN(c1cc(NC(=O)c2ccc(F)cc2)ccn1)C1CCN(Cc2ccc(C#N)cc2)CC1.O=C(O)C(F)(F)F, the Inhibition falls from 17% to 13%.

Going from COc1ccc(CCNCc2ccc3nc(N)cc(C)c3c2)cc1 to COC(=O)c1ccc(CC(C)NCC(O)c2ccc(Cl)c(Cl)c2)cc1 (configuration not stated), the Inhibition falls from 23% to 0%.

First: CS(=O)(=O)Nc1ccc2[nH]cc(C3CCN(CC4CCN(C(=O)/C=C/c5ccc(Cl)c(Cl)c5)CC4)CC3)c2c1
Second: O=C(NC1CCC(CN2CCC(c3c[nH]c4ccccc34)CC2)CC1)c1cc2cccc([N+](=O)[O-])c2[nH]1 (configuration not stated)
The Inhibition of the first is lower: 27% for the first, 36% for the second.

First: COC(=O)/C=C/c1ccc(CC(C)NCC(O)c2cccc(Br)c2)cc1 (configuration not stated)
Second: CC(C)CNCc1ccc(-c2cccc(CN(C(=O)CCC3CCCC3)C3CCN(Cc4ccccc4)CC3)c2)cc1.O=C(O)C(F)(F)F
The Inhibition of the first is lower: 2% for the first, 62% for the second.

First: c1ccc(C(OCCC2CCN(Cc3cccnc3)CC2)c2ccccc2)cc1
Second: Oc1ccccc1CN1CCC(CCOC(c2ccccc2)c2ccc(Cl)cc2)CC1 (configuration not stated)
The Inhibition of the first is lower: 12% for the first, 19% for the second.

Compared with CCOC(=O)c1c(CN2CCN(C)CC2)n(Cc2ccccc2)c2cc(Br)c(O)cc12, CCOC(=O)c1c(C)n(C2CCCCC2)c2cc(Br)c(O)cc12 is lower in Inhibition: 11% for the first, 1% for the second.

Compared with CN(C)CCC(=O)c1ccccc1.Cl, CCOC(C(=O)OCC1CCCN1C)(c1ccccc1)c1ccccc1 (configuration not stated) is higher in Inhibition: 11% for the first, 13% for the second.

Compared with Oc1ccc(CN2CCN(CCOC(c3ccccc3)c3ccc(Cl)cc3)CC2)cc1Cl (configuration not stated), COCCNCc1ccc(-c2ccc(CN(C(=O)Nc3ccccc3)C3CCN(Cc4ccccc4)CC3)cc2)cc1.O=C(O)C(F)(F)F is higher in Inhibition: 11% for the first, 16% for the second.

First: CC(C)CNCc1cccc(-c2cccc(CN(C(=O)Nc3ccccc3)C3CCN(Cc4ccccc4)CC3)c2)c1.O=C(O)C(F)(F)F
Second: O=C(NC1CCC(CN2CCC(c3c[nH]c4ccccc34)CC2)CC1)c1cc(-c2cccc(Cl)c2)n(-c2ccc(Cl)cc2Cl)n1 (configuration not stated)
The Inhibition of the first is lower: 31% for the first, 53% for the second.

Compound COC(C(=O)OCCC1CCCN1C)(c1ccccc1)c1ccccc1 (configuration not stated) has an Inhibition of 6%.

COc1ccc(C=CC(=O)NC2CCC(CN3CCC(c4c[nH]c5ccccc45)CC3)CC2)cc1 (configuration not stated) was tested, and the Inhibition was 13% and 30%.
Cc1ccc(C)c(C=CC(=O)NC2CCC(CN3CCC(c4c[nH]c5ccccc45)CC3)CC2)c1 (configuration not stated) was tested, and the Inhibition was 46% and 38%.
In the case of O=C(C=Cc1ccccc1C(F)(F)F)NC1CCC(CN2CCC(c3c[nH]c4ccccc34)CC2)CC1 (configuration not stated), the Inhibition is reported as 47% and 73%.
